Values without a mark were called inactive. Inconclusive results are not listed. Entries that show only a call come without a potency. Activity calls are given as the source filed them. Calls follow the shape of the dose curve; as a rule, active = well fitted curve in the direction sought with a large enough effect; inconclusive = small, poorly fitted or top-dose-only effect, or another doubt; inactive = no such curve, though single readings can be large; an effect the other way counts as inactive or inconclusive. Where a SMILES comes first, the peptide text is derived from it. [ ]: non-standard residue; d: D form. dPhe(4-Cl) = N[C@H](Cc1ccc(Cl)cc1)C(=O)O; d2Nal = N[C@H](Cc1ccc2ccccc2c1)C(=O)O; dCit = NC(=O)NCCC[C@@H](N)C(=O)O; d3Pal = N[C@H](Cc1cccnc1)C(=O)O
Experiments:
[1] = molecular target: Glutathione peroxidase 1 (Homo sapiens) (UniProt P07203); test: Primary qHTS Assay for Inhibitors of Recombinant Selenoprotein Glutathione Peroxidase 1 (GPX1) (AID 1845191); also: nearly all actives have a fitted effect of over 65% in size
Glutathione peroxidase 1 (Homo sapiens), sequence (P07203 whole entry, looked up): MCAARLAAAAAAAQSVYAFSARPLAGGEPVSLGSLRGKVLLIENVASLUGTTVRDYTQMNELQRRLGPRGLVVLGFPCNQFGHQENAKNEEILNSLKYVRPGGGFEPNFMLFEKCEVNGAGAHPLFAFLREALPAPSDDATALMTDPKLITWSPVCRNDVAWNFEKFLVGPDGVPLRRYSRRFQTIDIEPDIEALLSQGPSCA
Method in brief: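 GR-coupled assay: compounds preincubated 30 min at room temperature with GPX1, then reaction started with CHP; final 10 nM GPX1, 1 mM GSH, 0.5 mM CHP, 0.5 mM NADPH, 100 nM GR, 0.01% BSA, pH 7.5 Tris buffer. NADPH fluorescence (340/450 nm) read at 0 and 15 min.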

[2] = molecular target: Phospholipid hydroperoxide glutathione peroxidase GPX4 (Homo sapiens) (UniProt P36969); test: Primary qHTS Assay for Inhibitors of Recombinant Selenoprotein Glutathione Peroxidase 4 (GPX4) (AID 1845192); also: series mostly up to about 50 µM; nearly all actives have a fitted effect of over 65% in size
Phospholipid hydroperoxide glutathione peroxidase GPX4 (Homo sapiens), sequence (P36969 whole entry, looked up): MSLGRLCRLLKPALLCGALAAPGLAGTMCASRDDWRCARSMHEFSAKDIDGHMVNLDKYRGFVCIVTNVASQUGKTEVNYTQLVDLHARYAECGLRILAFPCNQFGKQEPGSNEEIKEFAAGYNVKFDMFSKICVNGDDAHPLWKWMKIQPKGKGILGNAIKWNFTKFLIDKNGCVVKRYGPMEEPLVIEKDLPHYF
Method in brief: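 GR-coupled assay: recombinant GPX4 preincubated 30 min with compound at room temperature; final 200 nM GPX4, 1 mM GSH, 0.5 mM cumene hydroperoxide, 0.5 mM NADPH, 100 nM GR, 0.01% BSA, pH 7.5 Tris. NADPH fluorescence (340/450 nm) read at 0 and 15 min.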

[3] = molecular target: Luciferin 4-monooxygenase (Photinus pyralis) (UniProt P08659); test: Primary firefly luciferase (FLuc) qHTS assay for identification of artifact compounds. (AID 1845220); also: nearly all actives have a fitted effect of over 60% in size; also: potency is read from the fitted curve at half-maximal effect; as to activity change, negative = inhibition: series mostly up to about 54 µM
Method in brief: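 Enzymatic FLuc inhibition assay: compounds pre-exposed to luciferin/ATP (10 uM each) for 15 min, then purified P. pyralis enzyme at 10 nM added. Read-out: luminescence at 5 min.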

[4] = Primary fluorescence-based thiol-reactive (MSTI) qHTS assay for identification of artifact compounds. (AID 1845221); also: nearly all actives have a fitted effect of over 65% in size; also: potency is read from the fitted curve at half-maximal effect;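 as to activity change, negative = thiol reactive: series mostly up to about 54 µM; thiol-reactive compounds lower the probe fluorescence signal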
Method in brief: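 Probe: MSTI 4 uM, PBS pH 7.4, 2% DMSO. Incubation 1 h, RT, light-protected. Readout fluorescence 525/598 nm.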

[5] = tested on: Nanoluciferase (engineered Oplophorus gracilirostris luciferase); test: Primary Nanoluciferase (NLuc) qHTS assay for identification of artifact compounds. (AID 1845222);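 also: NLuc secreted into diluted conditioned medium of S16 cells; series mostly up to about 54 µM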
Method in brief: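 S16 cell supernatant NLuc, 1:55; cpds qHTS; 15 min RT dark; Nano-Glo substrate 1:100, 5 min; luminescence; Hill fit of % inhibition.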

[6] = Primary redox qHTS assay for identification of artifact compounds. (AID 1845223)
Method in brief: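 Amplex Red (25 uM) and HRP (250 mU/mL) in HBSS, with compounds for 15 min, then 250 uM DTT for 30 min, room temperature, dark. Fluorescence 525/598 nm read; normalized to DMSO and 10 uM DA3003; Hill fit.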

Structure (SMILES) | Potency [1] | Potency [2] | Potency [3] | Potency [4] | Potency [5] | Potency [6] | activity change, negative = inhibition [3] | activity change, negative = thiol reactive [4] | activity, negative = inhibition [5] | redox activity (% of DA3003) [6] | outcome [3]
C=C1C(OC(=O)/C(C)=C\C)[C@@]23CCC4[C@@](C)(CCC[C@@]4(C)C(=O)O)C2CC[C@H]1C3OC(C)=O (stereo partly drawn) | inactive | inactive | inactive | inactive | inactive | inactive |  |  |  |  | 
C=C1C(=O)O[C@H]2C1[C@H](OC(=O)/C(=C/CO)COC(=O)/C(C)=C/CO)CC(=C)[C@@H]1CC(=O)[C@@H](C)[C@@H]12 (stereo partly drawn) | inactive | inactive | inactive | inactive | inactive | inactive |  |  |  |  | 
CC(=O)C1=C(C)N(c2cccc(C(F)(F)F)c2)C(=O)N[C@H]1c1ccc(C#N)nc1 | inactive | inactive |  |  |  |  | -8.43% [at 11.6 µM] | 33.4% [at 11.5 µM] | -1.73% [at 11.6 µM] | -3.41% [at 11.5 µM] | 
C=CC1C(OC2OC(CO)C(O)C(O)C2O)OC=C(C(=O)OC)C1CC(=O)OCC1C(C)C(O)CC1C(CO)COC(=O)CC1C(C(=O)O)=COC(OC2OC(CO)C(O)C(O)C2O)/C1=C\C (stereo not drawn) | inactive | inactive |  |  |  |  | -4.67% [at 11.6 µM] | 7.86% [at 11.5 µM] | -0.732% [at 11.6 µM] | 14.1% [at 11.5 µM] | 
CCN(Cc1cccnc1)C(=O)CN(c1ccc(OC)nc1)S(=O)(=O)c1ccccc1C | inactive | inactive | inactive | inactive | inactive | inactive |  |  |  |  | 
C[C@H](NC(c1cccc2[nH]c(=O)c(=O)[nH]c12)P(=O)(O)O)c1ccc(Br)cc1 (stereo partly drawn) | inactive | inactive | inactive | inactive | inactive | inactive |  |  |  |  | 
O=C1CSc2ccccc2N1Cc1cccc(C(F)(F)F)c1 | inactive | inactive | inactive | inactive | inactive | inactive |  |  |  |  | 
C[C@@H]1CCC2C(C)(C)[C@H](O)CC[C@]2(C)[C@@]12Cc1c(O)cc3c(c1O2)CNC3=O (stereo partly drawn) | inactive | inactive | inactive | inactive | inactive | inactive |  |  |  |  | 
C[C@@H]1O[C@@H](OC[C@H]2O[C@@H](OC(CCCCc3ccc(O)cc3)CCc3ccc(O)cc3)[C@H](O)[C@@H](O)[C@@H]2O)[C@H](O)[C@H](O)[C@H]1O (stereo partly drawn) | inactive | inactive | inactive | 7.93 µM (active) | inactive | inactive |  |  |  |  | 
C[C@@H]1CC[C@]2(C(=O)O[C@@H]3O[C@H](CO)[C@@H](O)[C@H](O)[C@H]3O)CC[C@]3(C)C(=CCC4[C@@]5(C)C[C@@H](O)[C@H](O)[C@](C)(C(=O)O)C5CC[C@]43C)[C@@H]2[C@]1(C)O (stereo partly drawn) | inactive | inactive | inactive | inactive | inactive | inactive |  |  |  |  | 
C/C(=C\CCC(C)CCO)C(=O)O[C@@H]1[C@@H](O)[C@H](OC2OC=C(C(=O)O)C3CCC(C)(O)C23)O[C@H](CO)[C@H]1O (stereo partly drawn) | inactive | inactive | inactive | 8.22 µM (active) | inactive | inactive |  |  |  |  | 
CC(=O)N[C@H](Cc1ccc2ccccc2c1)C(=O)N[C@H](Cc1ccc(Cl)cc1)C(=O)N[C@H](Cc1cccnc1)C(=O)N[C@@H](CO)C(=O)N[C@@H](Cc1ccc(O)cc1)C(=O)N[C@H](CCCNC(N)=O)C(=O)N[C@@H](CC(C)C)C(=O)N[C@@H](CCCN=C(N)N)C(=O)N1CCC[C@H]1C(=O)N[C@H](C)C(N)=O (Ac-[d2Nal][dPhe(4-Cl)][d3Pal]SY[dCit]LRP[dA]-NH2) | inactive | inactive | inactive | inactive | inactive | inactive |  |  |  |  | 
COc1ccc(-c2ccc(-c3cn(C(=O)N4CCCCC4c4ccccc4)nn3)cc2)cc1 (stereo not drawn) | inactive | inactive | inactive | inactive | inactive | inactive |  |  |  |  | 
O=C(O)COCCN1CCN([C@H](c2ccccc2)c2ccc(Cl)cc2)CC1 | inactive | inactive | inactive | inactive | inactive | inactive |  |  |  |  | 
O=C(Cc1ccc(-c2ccccc2)cc1)NC1CCC1 | inactive | inactive | inactive | inactive | inactive | inactive |  |  |  |  | 
CC(C)(O)C1CCC(C)(C2CCC3(C)C4CCC5C(C)(C(=O)OC6OC(CO)C(O)C(O)C6O)C(O)CC(O)C56CC46CCC23C)O1 (stereo not drawn) | inactive | inactive | inactive | inactive | inactive | inactive |  |  |  |  | 
O=C(/C=C/c1ccc(O)cc1)N[C@@H](Cc1ccc(O)cc1)C(=O)O | inactive | inactive | inactive | 7.36 µM (active) | inactive | inactive |  |  |  |  | 
CC(=O)O[C@H]1[C@H](O[C@H]2[C@@H]3C=CO[C@@H](O[C@@H]4O[C@H](CO)[C@@H](O)[C@H](O)[C@H]4O)[C@@H]3[C@@]3(CO)O[C@@H]23)O[C@@H](C)[C@H](OC(=O)/C=C/c2ccccc2)[C@H]1OC(=O)/C=C/c1ccccc1 | inactive | inactive |  |  |  |  |  | 2.44% [at 11.5 µM] | 2.49% [at 11.6 µM] | 5.63% [at 11.5 µM] | inactive [at 11.6 µM]
Cc1ccc(C(=O)Nc2noc3ccccc23)cc1 | inactive | inactive | 84.9 nM (active) | inactive | inactive | inactive |  |  |  |  | 
O=C(Nc1c(-c2cccs2)nc2ccccn12)c1ccc(Cl)cc1 | inactive | inactive | inactive | inactive | inactive | inactive |  |  |  |  | 
COc1cc2c(cc1O)CC[C@H]1[C@@H]2CC[C@]2(C)[C@H](O)CC[C@@H]12 | inactive | inactive | inactive | inactive | inactive | inactive |  |  |  |  | 
C[C@@H]1N[C@H]2N(C1=O)c1ccccc1[C@@]2(O)C[C@@H]1C(=O)N[C@@H](C)c2nc3ccccc3c(=O)n21 | inactive | inactive | inactive | inactive | inactive | inactive |  |  |  |  | 
CC1(C)CC[C@]2(C(=O)O[C@@H]3O[C@H](CO)[C@@H](O)[C@H](O)[C@H]3O)CC[C@]3(C)C(=CCC4[C@@]5(C)C[C@@H](O)[C@H](O)[C@](C)(C(=O)O)C5CC[C@]43C)C2C1O (stereo partly drawn) | inactive | inactive | inactive | inactive | inactive | inactive |  |  |  |  | 

From PubChem BioAssay (NCATS)
